# Bim-Bfl-1: disrupts Bim binding to human Bfl-1. Bead-based flow cytometry, Bim-Bfl-1 binding inhibition. inhibition, % at 10 µM. 190,000 compounds, 0.12% hits. AID 1008;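 further: 0% = wells without compound plus tracer and 100% = blocker peptide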
# Target sequence (Q16548 whole entry, looked up): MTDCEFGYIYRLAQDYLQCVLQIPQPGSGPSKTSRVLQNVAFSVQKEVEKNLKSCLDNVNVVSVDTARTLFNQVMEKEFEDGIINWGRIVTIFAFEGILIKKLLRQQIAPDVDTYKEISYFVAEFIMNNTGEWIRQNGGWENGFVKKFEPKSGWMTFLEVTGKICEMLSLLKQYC
# Furin inhibitor: blocks human furin protease activity | P09958 | purified furin, fluorogenic substrate cleavage | inhibition, % at 20 µM or 30 µM | 220,000 compounds, 0.061% hits | AID 463115; in the data active means inhibition above about 25%
# Bim-Bcl-2: disrupts Bim peptide binding to human Bcl-2 | inhibition, % at 10 µM | P10415 | 190,000 compounds, 0.06% hits | Bead-based flow cytometry, Bim peptide-Bcl-2 binding; in the data active means inhibition above about 40%;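 further: 0% = no compound wells with probe peptide and 100% = reference peptide inhibitor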
# Bcl-B Bim block: disrupts Bim peptide binding to human Bcl-B | 190,000 compounds, 0.073% hits | bead-based flow cytometry | AID 951 | inhibition, % at 10 µM;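 further: 0% = tracer peptide without compound and 100% = reference inhibitor peptide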
# Target sequence (Q9HD36 whole entry, looked up): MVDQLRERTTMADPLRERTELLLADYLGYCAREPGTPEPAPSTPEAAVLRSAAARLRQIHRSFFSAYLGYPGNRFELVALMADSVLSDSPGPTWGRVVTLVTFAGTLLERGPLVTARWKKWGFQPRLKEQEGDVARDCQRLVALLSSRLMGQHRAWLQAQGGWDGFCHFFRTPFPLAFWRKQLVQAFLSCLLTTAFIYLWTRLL
# Bim-Bcl-XL: human Bim-Bcl-XL interaction inhibition | 190,000 compounds, 0.04% hits | inhibition, % at 10 µM | Bim peptide-Bcl-XL binding, bead flow cytometry, fluorescence | Q07817
# Bcl-W Bim block: inhibitors of Bim-Bcl-W interaction, human | inhibition, % at 10 µM | bead-based flow cytometry, Bim peptide-Bcl-W binding | 190,000 compounds, 0.02% hits | AID 952 | Q92843;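 further: 0% = bound tracer without compound and 100% = peptide blocker; higher means less fluorescent Bim peptide bound to Bcl-W beads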
# Target sequence (Q92843 whole entry, looked up): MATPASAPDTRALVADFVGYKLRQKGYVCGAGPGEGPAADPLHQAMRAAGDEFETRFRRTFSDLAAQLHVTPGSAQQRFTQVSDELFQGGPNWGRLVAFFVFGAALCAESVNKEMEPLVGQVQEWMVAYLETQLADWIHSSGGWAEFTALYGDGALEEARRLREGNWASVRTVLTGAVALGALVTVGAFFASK
# Numbers without * were called inactive; · = not tested or not shown. Compounds with a hit are over-represented: about 0.25% of the library has one in this group of screens. Unless noted, no stated cut-off is given here; in the data, active means inhibition above about 40%.
SMILES,Bim-Bfl-1,Furin inhibitor,Bim-Bcl-2,Bcl-B Bim block,Bim-Bcl-XL,Bcl-W Bim block
COc1ccc(COC(=O)NNC(=O)c2ccccc2Cl)cc1,66.0*,-17.3,83.0*,83.0*,18.0,25.0
O=C(COC(=O)c1c(F)cccc1F)c1ccc[nH]1,·,-14.1,·,·,·,·
COc1ccc2[nH]cc(CCn3ccc(=O)c(C)c3C)c2c1,-5.0,-27.7,-3.0,-2.0,-4.0,-2.0
CCOc1ccc(N2C(=O)C(Cl)=C(Nc3ccccc3O)C2=O)cc1,13.0,-5.4,5.0,3.0,7.0,20.0
Cc1ccsc1/C=C1\SC(N2CC(C)OC(C)C2)=NC1=O (stereo not drawn),-12.0,-9.3,-1.0,-11.0,-4.0,-4.0
CN1CCC(=O)N(CCSc2ccc(Br)cc2)CC1,·,-31.9,·,·,·,·
Cc1ccc2cccc(NC3OC(=O)c4ccccc43)c2n1 (stereo not drawn),2.0,-12.6,-1.0,-6.0,-5.0,-2.0
CCCCOC(=O)c1nc(Cl)c(Cl)c(N)c1Cl,2.0,-1.7,25.0,42.0*,3.0,-2.0
CCN1CCS/C1=C/C=C/C1=[N+](CC)CCS1,3.0,38.3*,1.0,29.0,3.0,6.0
Cc1ccc(OCc2cn3cccnc3n2)cc1,7.0,-12.9,17.0,58.0*,25.0,21.0
COC(=O)c1[nH]c2cc(OC)ccc2c1NC(=O)CCN1CCCC(C)(C)C1,-9.0,-22.6,-7.0,-6.0,-7.0,-6.0
Cc1ccc(C)c(/C=C/C(=O)c2ccccc(=O)c2O)c1,41.0*,-9.3,24.0,-29.0,17.0,23.0
O=C(NCCc1ccccc1)c1ccc(=O)oc1,-2.0,10.6,1.0,-1.0,-1.0,-2.0
Cc1ccc(CN2CCN(Cc3nc4ccccc4nc3C)CC2CCO)cc1 (stereo not drawn),·,-15.0,·,·,·,·
COCCCNC(CC(=O)Nc1ccccc1C(=O)OC)C(=O)O (stereo not drawn),·,28.1*,·,·,·,·
C=CCNC(=O)COC(=O)c1ccc(Sc2nncn2C)c([N+](=O)[O-])c1,-2.0,-36.5,0.0,-1.0,0.0,0.0
CC(=O)CCn1cnc([N+](=O)[O-])n1,-4.0,-14.4,-1.0,0.0,0.0,0.0
O=C(OCC(=O)c1ccc[nH]1)c1ccccc1,52.0*,-12.4,79.0*,74.0*,2.0,1.0
CC(=O)OCCNc1cc(N2CCN(C)CC2)c2noc3c2c1C(=O)c1ccccc1-3,3.0,-17.1,0.0,-16.0,-6.0,4.0
COc1cc(C(=O)Nc2ccccc2C2COC(=O)C2=N)cc(OC)c1OC (stereo not drawn),-3.0,1.7,-9.0,-10.0,-4.0,-6.0
CCCCn1c(=O)c(CCC(=O)OCC(=O)NC(=O)NCCC(C)C)nc2ccccc21,-5.0,-29.7,-2.0,-1.0,-2.0,-2.0
O=C(/C=C/c1ccccc1Cl)c1ccccc(=O)c1O,54.0*,2.7,42.0*,2.0,31.0,38.0
COc1ccc(C2=Nn3c(nnc3-c3ccco3)SC2)cc1OC,8.0,-2.3,14.0,26.0,44.0*,29.0
COc1cc(S(=O)(=O)Nc2ncccc2C)c(OC)cc1Cl,-2.0,28.5*,-4.0,-3.0,0.0,-1.0
CCOc1ccc(CCNC(=O)c2cccc(N3CCCC3=O)c2)cc1OCC,-19.0,0.7,-12.0,-7.0,-2.0,1.0
SMILES,Bim-Bfl-1,Furin inhibitor,Bim-Bcl-2,Bcl-B Bim block,Bim-Bcl-XL,Bcl-W Bim block
CCCC/C(O)=C1\C(=O)CC(C)(C)CC1=NCCCCCC(=O)O,-2.0,-3.7,0.0,-3.0,0.0,-1.0
Cc1ccc(C)c(-n2c(SCC(=O)Nc3nonc3C)nnc2-c2ccoc2C)c1,-2.0,-17.3,-5.0,-3.0,-3.0,-4.0
C/C(=N\NC(=O)COc1ccc(C#N)cc1)c1ccccc1OC(F)F,-6.0,-17.8,-4.0,-7.0,-5.0,-6.0
O=c1[nH]c(SCc2nc3ccccc3c(=O)n2-c2ccccc2C(F)(F)F)nc2ccccc12,34.0,-9.3,23.0,16.0,41.0*,35.0
Cc1noc(C)c1C(=O)OCC(=O)Nc1c(F)cccc1F,-1.0,-26.3,-1.0,-3.0,-1.0,0.0
O=C1CC(=C(c2ccccc2)c2ccccc2)C(=O)N1CCCN1CCN(c2cccc(Cl)c2)CC1,-10.0,-15.7,-10.0,-3.0,-4.0,3.0
O=[N+]([O-])c1cc(S(=O)(=O)N2CCCCC2)ccc1NCCN1CCOCC1,-2.0,-10.7,1.0,1.0,0.0,2.0
O=C(c1ccccc1)c1ccc2nc(-c3ccco3)c(-c3ccco3)nc2c1,47.0*,-11.6,26.0,-9.0,12.0,26.0
CCOc1cc2c(C#N)c(N3CCNCC3)nc(N)c2c(N)n1,8.0,-32.0,17.0,53.0*,18.0,17.0
CNC(=O)CC1C(=O)N(Cc2ccccc2)C(=S)N1NC(=O)c1cccc(F)c1 (stereo not drawn),40.0*,-15.4,27.0,25.0,40.0*,28.0
Nc1ccc(S(=O)(=O)c2ccc(Cl)cc2)cc1,-2.0,-15.4,0.0,-4.0,-6.0,0.0
Cc1cccc(/C=C2/S/C(=N/N=C3\CC4CCC3(C)C4(C)C)NC2=O)c1 (stereo not drawn),0.0,31.1*,1.0,1.0,-1.0,0.0
COc1cc2ncc(C(=O)c3ccccc3)c(N3CCN(Cc4ccccc4)CC3)c2cc1OC,·,0.7,·,·,·,·
CC(=O)c1ccc(-n2nncc2C(C)(C)C)cc1,5.0,-22.7,3.0,0.0,0.0,1.0
Cc1ccc(C)c(NC(=O)C(=O)NCc2ccccn2)c1,49.0*,-1.6,34.0,27.0,46.0*,33.0
N#Cc1c(NC(=O)CCN2C(=O)c3ccccc3C2=O)oc(-c2ccccc2)c1-c1ccccc1,-13.0,-7.0,-11.0,-10.0,-5.0,2.0
O=C(/C=C/c1ccccc1Cl)c1ccc(O)cc1,·,-22.1,·,·,·,·
CC1(C)CC(=O)C(C=Nc2ccc(Cl)cn2)=C(O)C1,-5.0,53.1*,-2.0,-2.0,-2.0,0.0
CCN1CCS/C1=C\C=C\C1=[N+](CC)CCS1,2.0,43.0*,1.0,16.0,1.0,4.0
NC(=O)Cn1nnc(-c2ccc(C(F)(F)F)cc2)n1,-10.0,26.2*,-5.0,-5.0,-4.0,0.0
CCOC(=O)C1CCCN(c2ncnc3c2cnn3-c2cccc(C)c2)C1 (stereo not drawn),47.0*,14.4,33.0,26.0,46.0*,30.0
COc1ccc2c(C)cc(Sc3nnnn3-c3ccccc3)nc2c1,-11.0,-30.7,-8.0,-11.0,-7.0,-6.0
CCCCCC(=O)N(CN1C(=O)CCC1=O)c1ccccc1,-13.0,31.5*,-11.0,-10.0,5.0,1.0
N#Cc1c(NC(=O)CCn2cnc3ccccc3c2=O)oc(-c2ccccc2)c1-c1ccccc1,-13.0,28.3*,-10.0,-13.0,-10.0,-4.0
COc1ccc2cc(CN(CCc3ccccc3)Cc3nnnn3CC3CCCO3)c(=O)[nH]c2c1 (stereo not drawn),44.0*,4.2,31.0,21.0,42.0*,25.0
COc1ccc(C(=O)Nc2ccc(C(=O)OCC(=O)c3cccc4ccccc34)cc2)cc1,20.0,-24.2,·,83.0*,15.0,24.0

# Screening data (PubChem BioAssay)
